Consider 17 molecules from PubChem BioAssay (NCATS).

Values joined by “and” are separate entries in the source; they are usually repeats but may differ in a detail not shown here. Identical values can stand only once. Values without a mark were called inactive. Inconclusive results are not listed. Active and inactive are the calls of the source. Unless noted, calls follow the shape of the dose curve; as a rule, active = well fitted curve in the direction sought with a large enough effect; inconclusive = small, poorly fitted or top-dose-only effect, or another doubt; inactive = no such curve, though single readings can be large; an effect the other way counts as inactive or inconclusive.

Test [1] is described as follows: Drug repurposing screens with cells derived from glioblastoma tumor samples (AID 1345199). Also: nearly all actives have a fitted effect of over 40% in size. Also: potency is read from the fitted curve at half-maximal effect. As to activity, negative = cell killing: % is scaled to controls: 0 for no effect and ±100 for the full control effect. The conditions noted are these: GBM patient neurospheres viability, ATP luminescence, 48 h. The gist of the method: (§1)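 Four patient lines of CD133+ GBM neurospheres were screened at several concentrations; hits were retested in those lines plus three slower-growing GBM lines, using 48-hour treatment and ATP-based viability.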

The test system of test [2] is C33A. The test can be described thus: Primary qHTS to identify gynecologic anti-cancer compounds using libraries of approved drugs and bioactive compounds (AID 1345084). Also: nearly all actives have a fitted effect of over 55% in size. Also: potency is read from the fitted curve at half-maximal effect. The settings on record: Gynecologic cancer cell panel viability, ATPlite luminescence, 48 h; series mostly up to 57.5 µM. The gist of the method:
(§2)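 Cytotoxicity screen measuring ATP content by luciferase luminescence. Each compound is applied at five concentrations for 48 h at 37 C with 5% CO2.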

The test system of test [3] is CAOV3. Described as above. The settings on record: Gynecologic cancer cell panel viability, ATPlite luminescence, 48 h; series mostly up to 57.5 µM. In short, it runs like this: as §2
A general note: Cellular ATP, detected with luciferase, serves as a proxy for viable cell number.

Test [4] relates to CASKI. Described as above. The conditions noted are these: Gynecologic cancer cell panel viability, ATPlite luminescence, 48 h; series mostly up to 57.5 µM. The gist of the method: as §2
The test system of test [5] is Es-2. Described as above. The conditions noted are these: Gynecologic cancer cell panel viability, ATPlite luminescence, 48 h; series mostly up to 57.5 µM. The gist of the method:
as §2

In test [6] the test system is HeLa. The description is as above. The settings on record: Gynecologic cancer cell panel viability, ATPlite luminescence, 48 h; series mostly up to 57.5 µM. The gist of the method: as §2
For test [7], the system named is Hek293T. The test is described as above. The conditions noted are these: Gynecologic cancer cell panel viability, ATPlite luminescence, 48 h, control line for the selectivity index; series mostly up to 57.5 µM. In short, it runs like this: as §2
Test [8] relates to JEG-3. The test is described as above. The conditions noted are these: Gynecologic cancer cell panel viability, ATPlite luminescence, 48 h; series mostly up to 57.5 µM. In short, it runs like this:
as §2

Test [9] deals with OV90. The test is described as above. The settings on record: Gynecologic cancer cell panel viability, ATPlite luminescence, 48 h; series mostly up to 57.5 µM. The gist of the method:
as §2

The subject of test [10] is PA-1. The test is described as above. The conditions noted are these: Gynecologic cancer cell panel viability, ATPlite luminescence, 48 h; series mostly up to 57.5 µM. The gist of the method: as §2
The test system of test [11] is SKOV3. Described as above. The settings on record: Gynecologic cancer cell panel viability, ATPlite luminescence, 48 h; series mostly up to 57.5 µM. The gist of the method:
as §2

The test system of test [12] is Tov-21-G. The description is as above. The conditions noted are these: Gynecologic cancer cell panel viability, ATPlite luminescence, 48 h; series mostly up to 57.5 µM. The gist of the method: as §2
Test [13] relates to Tov112D. Described as above. The settings on record: Gynecologic cancer cell panel viability, ATPlite luminescence, 48 h; series mostly up to 57.5 µM. The gist of the method:
as §2

Test [14] has as its system astro (control astrocytes). The test can be described thus: Drug repurposing screens with cells derived from glioblastoma tumor samples (AID 1345199). Also: nearly all actives have a fitted effect of over 40% in size. Also: potency is read from the fitted curve at half-maximal effect. As to activity, negative = cell killing: % is scaled to controls: 0 for no effect and ±100 for the full control effect. The settings on record: viability, ATP luminescence, 48 h; series mostly up to 45.9 µM. The gist of the method: as §1
In test [15] the target is Nuclear receptor subfamily 1 group I member 2 (Rattus norvegicus) (UniProt Q9R1A7). The test can be described thus: qHTS assay for small molecule activators of the rat pregnane X receptor (rPXR) signaling pathway (AID 651751; call rule not given here; also: 0% is about no effect). The conditions noted are these: rPXR reporter cells, luciferase (One-Glo), 24 h. (qHTS replaces the single test concentration by a dilution series.)
Nuclear receptor subfamily 1 group I member 2 (Rattus norvegicus), sequence (Q9R1A7 whole entry, looked up): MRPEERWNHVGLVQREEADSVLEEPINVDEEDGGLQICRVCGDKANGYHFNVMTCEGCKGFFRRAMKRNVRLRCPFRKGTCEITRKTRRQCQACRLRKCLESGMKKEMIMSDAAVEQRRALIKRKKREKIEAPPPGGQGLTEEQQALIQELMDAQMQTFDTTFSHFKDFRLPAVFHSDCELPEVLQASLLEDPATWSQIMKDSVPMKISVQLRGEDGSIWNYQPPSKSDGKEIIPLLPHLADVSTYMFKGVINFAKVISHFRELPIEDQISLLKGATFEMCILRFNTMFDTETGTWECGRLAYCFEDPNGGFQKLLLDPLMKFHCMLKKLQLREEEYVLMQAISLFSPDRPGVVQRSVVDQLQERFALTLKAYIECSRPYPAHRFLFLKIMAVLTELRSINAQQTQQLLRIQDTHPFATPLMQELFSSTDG

The nature of test [16]: qHTS assay for small molecule activators of the human pregnane X receptor (PXR) signaling pathway (AID 720659; call rule not given here; also: 0% is about no effect). The conditions noted are these: DPX-2 HepG2 CYP3A4-luciferase, 24 h; series mostly up to 92.3 µM.
[17] abbreviates: at 21.2 µM (top of the series), tumour line B.
The mark [18] stands for this setting: at 21.2 µM (top of the series), tumour line D.
Setting [19] is: at 108 µM (top of the series), tumour line B.
Where [20] appears, read: at 108 µM (top of the series), tumour line D.
Where [21] appears, read: at 45.9 µM (top of the series), tumour line B.
Where [22] appears, read: at 45.9 µM (top of the series), tumour line D.
Setting [23] is: at 46 µM (top of the series), tumour line A.

Regarding `CN(C)C(=O)Oc1cc(OC(=O)N(C)C)cc(C(O)CNC(C)(C)C)c1` (configuration not stated), the activity, negative = cell killing was -7.15% in test [1] (setting [17]); -0.819% in [1] (setting [18]); -13.9% in [1] (at 21.3 µM (top of the series), tumour line A).
Consider `OC(c1ccccc1)(c1ccccc1)C1CCNCC1`, for which the activity, negative = cell killing in test [1] (setting [17]) is -16.1%; in test [1] (setting [18]), -0.163%.
On to `COc1ccc2[nH]cc(CCN(C(C)C)C(C)C)c2c1`, for which the activity, negative = cell killing in test [1] (setting [19]) is -6.42%; in test [1] (setting [20]), -9.85%.
Turning to `C[C@@H]1CN(C2CCC(C#N)(c3ccc(F)cc3)CC2)CC[C@]1(C(=O)O)c1ccccc1` (some centres not stated), the Potency entry in [2], in test [3], in test [4], in [5], in test [6] and in test [7] was “inactive” each time. In addition, the Potency result in [8], in test [9], in test [10], in [11], in test [12] and in [13] was “inactive” throughout. Further, the Potency result in test [14] is “inactive”. Moreover, the activity, negative = cell killing was -8.19% in [1] (setting [17]) and -4.39% in [1] (setting [18]).
For `CC(CC(C#N)(c1ccccc1)c1ccccc1)N(C)C` (configuration not stated), the Potency entry in test [2], in test [3], in test [4], in test [5], in test [6] and in test [7] was “inactive” throughout. In addition, the Potency result in [8], in [10], in [12] and in [13] was “inactive” each time.
Regarding `CCOC(=O)c1ncn2c1CN(C)C(=O)c1c(I)cccc1-2`, the Potency result in test [2], in [3], in [4], in test [5], in [6] and in test [7] was “inactive” in each case. Also, the Potency entry in test [8], in test [9], in [10], in test [12] and in [13] was “inactive” each time.
Turning to `CN1C2CCC(C)(C)C1CC(OC(=O)C(O)(c1cccs1)c1cccs1)C2` (configuration not stated), the Potency entry in test [2], in [3], in [4], in test [5], in test [6] and in test [7] was “inactive” each time. The Potency result in test [8], in [10], in [11], in test [12] and in [13] was “inactive” each time.
As for `Oc1c(Br)cc(Br)cc1Br`, the Potency result in test [2], in test [3], in [4], in [5], in [6] and in test [7] was “inactive” each time. Further, the Potency entry in [8], in test [9], in test [10], in test [11], in test [12] and in [13] was “inactive” each time. The Potency result in test [14] is “inactive”. In addition, the activity, negative = cell killing in test [1] (setting [21]) is -7.26%; in test [1] (setting [22]), 14.2%; in test [1] (setting [23]), -28%. For the same molecule, in test [15], the max response is 8.69% and -3.29%.
As for `CCC1(c2cccc(O)c2)CCCCN(C)C1` (configuration not stated), the Potency result in [2], in test [3], in test [4], in test [5], in test [6] and in [7] was “inactive” each time. In addition, the Potency result in test [8], in [9], in [10], in test [11], in test [12] and in test [13] was “inactive” throughout. Also, the Potency entry in test [14] was “inactive”. Moreover, the activity, negative = cell killing is -5.3% in [1] (setting [17]) and -23.7% in test [1] (setting [18]).
Regarding `CC(C)=CCN1CC[C@@]2(C)c3cc(O)ccc3C[C@@H]1[C@@H]2C`, the Potency result in test [2], in test [3], in [4], in [6], in [7] and in test [8] was “inactive” in each case. Moreover, the Potency entry in [10], in test [11], in test [12] and in test [13] was “inactive” each time. In addition, the figures for the Potency in test [5] and in [1] (tumour line A) were 28.2 µM (active) and 25.1 µM (active), respectively. Further, in test [1] (at 91.6 µM (top of the series), tumour line B), the activity, negative = cell killing is -12.8%.
In the case of `CC1Sc2c(C(=O)O)c(=O)c3cc(F)c(N4CCNCC4)cc3n21` (configuration not stated), the Potency result in [2], in test [3], in test [4], in [5], in [6] and in [7] was “inactive” throughout. The Potency entry in test [8], in test [9], in test [10], in [12] and in test [13] was “inactive” throughout.
For `Cc1ccc(N=CN(C)C=Nc2ccc(C)cc2C)c(C)c1`, the Potency result in [2], in test [3], in test [4], in [5], in test [6] and in test [7] was “inactive” throughout. Besides, the Potency entry in [8], in test [9], in [10], in test [11], in test [12] and in test [13] was “inactive” in each case. Further, the activity, negative = cell killing in test [1] (setting [21]) is -15.5%; in test [1] (setting [22]), -9.79%. For the same molecule, the max response in test [15] was 4.54%. In addition, the molecule was classed as inactive in test [16].
In the case of `CN1CCC(N(Cc2ccccc2)c2ccccc2)CC1`, the Potency result in [2], in test [3], in test [4], in [5], in [6] and in test [7] was “inactive” in each case. Further, the Potency entry in [8], in [10], in test [11], in test [12] and in test [13] was “inactive” throughout.
`CCS(=O)(=O)C(C)(C)S(=O)(=O)CC`: the Potency result in test [2], in [3], in test [4], in [5], in test [6] and in test [7] was “inactive” each time. Also, the Potency entry in test [8], in test [9], in test [10], in test [11], in test [12] and in test [13] was “inactive” throughout. In test [14], the Potency entry was “inactive”. Besides, the activity, negative = cell killing in [1] (setting [21]) was -4.87%; in test [1] (setting [22]), 5.45%.
On to `CNC(=O)Oc1cccc2ccccc12`, for which the Potency entry in [2], in [3], in [4], in test [5], in test [6] and in test [7] was “inactive” in each case. In addition, the Potency entry in [8], in test [10], in [11], in [12] and in [13] was “inactive” throughout. For the same molecule, in test [1] (tumour line A), the Potency is 35.5 µM (active). The max response in test [15] was 5.05% and 2.44%.
As to `CNC(C)Cc1ccc2c(c1)OCO2` (configuration not stated), the Potency entry in test [2], in test [3], in test [4], in test [5], in test [6] and in test [7] was “inactive” each time. Besides, the Potency result in [8], in test [9], in [10], in [11], in test [12] and in test [13] was “inactive” each time. In [14], the Potency result is “inactive”. Besides, the values for the activity, negative = cell killing in [1] (setting [19]) and in test [1] (setting [20]) were 0.451% and -9%, respectively. Besides, the Potency in test [1] (tumour line A) is 50.1 µM (active).
With `COC(=O)C1=CCCN(C)C1`, the Potency result in test [2], in test [3], in test [4], in test [5], in test [6] and in test [7] was “inactive” each time. Further, the Potency result in test [8], in test [9], in test [10], in test [11], in [12] and in [13] was “inactive” throughout. In test [14], the Potency result was “inactive”. Also, the activity, negative = cell killing was -5.77% in [1] (setting [21]), -12.9% in [1] (setting [22]) and -22.4% in [1] (setting [23]).
